Data on 88 molecules can be found in PubChem BioAssay AID2025 (NMMLSC, 2009).

The whole screen tested about 330,000 compounds, of which about 980 (0.3%) were called active. The full list was thinned out, with actives kept by preference. Values without a mark were called inactive.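 The calls were made as follows: active = percent response vs DMSO below 50%; inconclusive = fewer than 70 events counted for the yeast strain; inactive = the rest.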

This experiment is described as follows: compounds altering RPL19A-GFP fluorescence, TOR branch – cell-based, S. cerevisiae, multiplex flow cytometry, MLPCN, primary screen (AID 2025).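 Also: median channel GFP fluorescence of the barcoded RPL19A-GFP strain; ratio of sample median GFP to plate DMSO average so 100% = DMSO; lower means less RPL19A-GFP as with rapamycin TOR inhibition.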 Conditions: S. cerevisiae RPL19A-GFP strain, 3 h, at 10 µM, active compounds read low. Background: Flow cytometry measures light scatter and fluorescence of single cells or particles in a stream.
As to `CC(C)CCN1CCN=C1N(C)C`, the percent response vs DMSO was 99.1%.

As to `COc1cc(C(=O)NCCOC(=O)c2cccc(N(C)C)c2)cc(OC)c1OC`, the percent response vs DMSO is 101%.

Consider `COc1ccc(NC(=O)CN(C)C(=O)CC2CCCCC2)cc1`, for which the percent response vs DMSO was 96.3%.

Regarding `Cc1cccc(OCC(=O)NC2CC(C)(C)NC(C)(C)C2)c1`, the percent response vs DMSO is 98.6%.

Consider `O=C(CN1CCN(S(=O)(=O)c2ccc(Br)cc2)CC1)Nc1ccccc1C(=O)c1ccccc1`, for which the percent response vs DMSO was 100%.

Regarding `COc1ccc(Cn2c(C)c(C)c(C#N)c2NC(=O)Nc2ccc(F)cc2)cc1`, the percent response vs DMSO is 97.2%.

In the case of `O=C(NNS(=O)(=O)Cc1ccccc1)c1ccc([N+](=O)[O-])cc1`, the percent response vs DMSO is 44.4% [may fluoresce violet] (active).

For `COc1ccccc1NC(=S)N1CCN(c2ccc(F)cc2)CC1`, the percent response vs DMSO was 106%.

As to `O=C(Nc1ccc(Cl)cc1)Nc1nnc(/C=C/c2ccccc2)s1`, the percent response vs DMSO was 97.4%.

Turning to `CC(C)c1ccc(C2C(C#N)=C(N)Oc3c2oc(CO)cc3=O)cc1` (stereo not drawn), the percent response vs DMSO is 44% [may fluoresce violet] (active).

`COc1ccccc1CNC(=O)C1CCN(S(=O)(=O)c2ccc3c(c2)CC(C)N3C(=O)C2CC2)CC1` (stereo not drawn): the percent response vs DMSO is 102%.

Turning to `CCCOc1ccc(/C=N/NC(=O)C2CC2)c(OCCC)c1`, the percent response vs DMSO is 101%.

Consider `Cc1cccc(NC(=O)Cn2c(=O)n(Cc3ccccc3)c(=O)c3c(C)c(C)sc32)c1`, for which the percent response vs DMSO was 104%.

Take `Cc1cccn2c(=O)c3cc(C#N)c(=NC(=O)c4cccnc4)n(CC4CCCO4)c3nc12` (stereo not drawn): the percent response vs DMSO is 97.3%.

For `Cc1ccc(SCc2cc(=O)[nH]c(N3CCCCC3)n2)cc1`, the percent response vs DMSO is 97.5%.

Regarding `COc1ccc(CN2CC(C(=O)NC3CCCCC3)CC2=O)cc1` (stereo not drawn), the percent response vs DMSO was 99.4%.

In the case of `COc1ccc(S(=O)(=O)N2CCOC2CNC(=O)C(=O)NCc2ccncc2)cc1C` (stereo not drawn), the percent response vs DMSO was 99.3%.

Regarding `COc1ccc(CN(Cc2ccco2)S(=O)(=O)c2ccc(S(=O)(=O)N3CCCC3)cc2)cc1`, the percent response vs DMSO is 107%.

Regarding `CC(=O)Nc1ccc(NC(=O)COC(=O)C2CCC(C(C)(C)C)CC2)cc1` (stereo not drawn), the percent response vs DMSO is 103%.

On to `Cc1ccc(SCCSc2ncccn2)cc1`, for which the percent response vs DMSO was 109%.

Regarding `CC(C)=CCCC1(C)C=Cc2c(ccc3c2[nH]c2cc(O)c(C)cc23)O1` (stereo not drawn), the percent response vs DMSO was 97.2%.

Consider `CCOc1ccc(C(C(=O)NC2CCCC2)N(C(=O)c2snc(C(N)=O)c2N)C2CCCC2)cc1` (stereo not drawn), for which the percent response vs DMSO was 95.8%.

Regarding `O=C(CCS(=O)(=O)c1cccc2nonc12)NCCc1ccccc1Cl`, the percent response vs DMSO was 104%.

`Cc1c(NC(=O)Nc2cccc([N+](=O)[O-])c2)c(=O)n(-c2ccccc2)n1C`: the percent response vs DMSO was 102%.

For `Cc1nc2c(ncn2-c2ccccc2)c(=O)n1NC(=O)CN1CCCC1`, the percent response vs DMSO was 27.7% [may fluoresce violet] (active).

With `N#Cc1ccc(C(=O)Nc2nc(-c3cccs3)c(C(=O)C(F)(F)F)s2)cc1`, the percent response vs DMSO was 97.5%.

Consider `Cn1ccs/c1=N\S(=O)(=O)c1ccc(C(C)(C)C)cc1`, for which the percent response vs DMSO is 43.3% [may fluoresce violet] (active).

For `CCCS(=O)(=O)N1CCCC(C(=O)NCCN2CCCCC2C)C1` (stereo not drawn), the percent response vs DMSO is 104%.

`O=C(COC(=O)CNC(=O)C1CCCCC1)Nc1cccc(F)c1`: the percent response vs DMSO was 100%.

On to `Cc1ccc(NC(=O)CCOc2ccccc2)cc1S(=O)(=O)Nc1ccccc1Cl`, for which the percent response vs DMSO is 102%.

On to `COc1ccc(CC(NC(C)=O)C(=O)NC2CCN(C(=O)c3ccc(OC)c(OC)c3)CC2)cc1OC` (stereo not drawn), for which the percent response vs DMSO was 93.8%.

With `O=C(COc1ccc2c(c1)CCC2)N1CCN(c2ccc(F)cc2)CC1`, the percent response vs DMSO is 95.3%.

Take `O=C1CN(C(=O)COc2c(Cl)cccc2Cl)c2ccccc2N1`: the percent response vs DMSO is 91.8%.

`COc1cc(NC(=O)c2ccc(-c3csc(C)n3)cc2)c(OC)cc1Cl`: the percent response vs DMSO is 102%.

Consider `CNS(=O)(=O)c1cccc(C(=O)NC2CCCc3ccccc32)c1` (stereo not drawn), for which the percent response vs DMSO is 101%.

For `Clc1c(OCCCn2ccnc2)ccc2ccccc12`, the percent response vs DMSO was 99.7%.

As for `CC(C)(C)C(=O)Nc1ccc(-c2cn3cccnc3n2)cc1`, the percent response vs DMSO was 105%.

In the case of `Cc1cccn2c(=O)c3cc(C(=O)NCC4CCCO4)c(=N)n(Cc4ccc(F)cc4)c3nc12` (stereo not drawn), the percent response vs DMSO was 97.2%.

Take `O=C(CS(=O)(=O)c1cn(Cc2ccc(Cl)cc2)c2ccccc12)N1CCOCC1`: the percent response vs DMSO is 91.2%.

For the molecule `NCCCCCC(=O)N/N=C/c1ccc2nccnc2c1`, the percent response vs DMSO is 48% [may fluoresce violet] (active).

As for `CCCc1ccc(-c2c(C)sc(NC(=O)c3ccnn3C)c2C#N)cc1`, the percent response vs DMSO is 98%.

As to `CC(=O)Nc1ccccc1C(=O)C(=O)Nc1ccc(F)cc1`, the percent response vs DMSO is 105%.

With `COCCN(CCOC)S(=O)(=O)c1ccc(C(=O)Nc2nc3c(s2)CCc2ccccc2-3)cc1`, the percent response vs DMSO is 25.1% [may fluoresce violet] (active).

For the molecule `COc1ccc(S(=O)(=O)NCCc2cc3ccc(C)c(C)c3[nH]c2=O)cc1`, the percent response vs DMSO was 101%.

Consider `COc1ccc(S(=O)(=O)NC(C)C(=O)NCc2ccncc2)cc1Cl` (stereo not drawn), for which the percent response vs DMSO was 99.9%.

For `Cc1ccc(-c2csc(NC(=O)Cn3[nH]c(=O)c4ccccc4c3=O)n2)cc1`, the percent response vs DMSO is 103%.

`CN(CCCNC(=O)CN1C(=O)CC(C)(C)S(=O)(=O)c2ccccc21)C1CCCCC1`: the percent response vs DMSO is 91.3%.

As to `Oc1ccc2ccc3cccc[n+]3c2c1`, the percent response vs DMSO is 100%.

With `CCOC(=O)C1Nc2ccc(C(F)(F)F)cc2C2C=CCC12` (stereo not drawn), the percent response vs DMSO is 93.3%.

For `COc1ccccc1/C=C/C(=O)OCC(=O)NC1CCCCCC1`, the percent response vs DMSO was 96.2%.

With `O=C(c1ccccc1)N1CCN(c2ccc([N+](=O)[O-])c(NCc3ccco3)c2)CC1`, the percent response vs DMSO was 98.5%.

In the case of `O=C(CCC(=O)c1ccccc1)NCc1cccc(C(F)(F)F)c1`, the percent response vs DMSO was 98.9%.

Consider `O=C(Nc1cc2c3c(c1)CC(=O)N3CCC2)c1ccccc1F`, for which the percent response vs DMSO is 43.6% [may fluoresce violet] (active).

For the molecule `Cc1ccc(C23CC4CC(CC(C(=O)NCC(=O)O)(C4)C2)C3)cc1`, the percent response vs DMSO was 30% [may fluoresce violet] (active).

Turning to `COC(=O)C1=C(N)Oc2c(oc(CO)cc2=O)C1c1c(F)cccc1Cl` (stereo not drawn), the percent response vs DMSO is 103%.

For `Cc1noc(C)c1-c1ccc2ncnc(NC(C)c3ccco3)c2c1` (stereo not drawn), the percent response vs DMSO was 99.4%.

In the case of `COc1ccc(CCNc2cc(N3CCN(C(=O)c4ccccc4OC)CC3)ccc2[N+](=O)[O-])cc1OC`, the percent response vs DMSO is 19.6% [may fluoresce violet] (active).

For `O=C1CSC(=S)N1c1ccc(Cl)c(Cl)c1`, the percent response vs DMSO was 109%.

Regarding `COc1ccc([N+](=O)[O-])cc1NCC(=O)c1ccc(C)cc1`, the percent response vs DMSO was 104%.

Turning to `Cc1cccn2c(=O)c3cc(C#N)c(=O)n(CCCN4CCOCC4)c3nc12`, the percent response vs DMSO was 37.1% [may fluoresce violet] (active).

On to `COc1ccccc1S(=O)(=O)NCc1ccc(C(=O)N(C)Cc2ccc(F)cc2)cc1`, for which the percent response vs DMSO is 91.3%.

For the molecule `O=C(CN1C(=O)COc2ccc(Cl)cc21)N1CCOCC1`, the percent response vs DMSO was 101%.

`Cc1ccc(Cn2c(C)c3cnn(CC(=O)NCc4ccccn4)c(=O)c3c2C)cc1`: the percent response vs DMSO was 99.3%.

Regarding `CCOC(=O)C1CCN(C(=O)CN2C(=O)c3cccnc3Oc3ccc(C)cc32)CC1`, the percent response vs DMSO is 97.7%.

Turning to `Cc1ccc(C)c(OCC(=O)N2CCN(C(=O)c3ccco3)CC2)c1`, the percent response vs DMSO was 110%.

`CCOC(=O)C1CCCCN1Cc1ccc(OC)c(OC)c1OC` (stereo not drawn): the percent response vs DMSO was 94.8%.

On to `Cc1ccccc1S(=O)(=O)N1[C@@H](c2cccc(Cl)c2)C(C(=O)O)=CC[C@H]1c1ccc(Cl)cc1`, for which the percent response vs DMSO was 99.8%.

Turning to `O=C(NCc1ccccc1Cl)C1CCN(S(=O)(=O)c2cccc3nonc23)CC1`, the percent response vs DMSO is 49% [may fluoresce violet] (active).

Regarding `O=C1CN(C(=O)COC(=O)c2cnc(Cl)c(Cl)c2)c2ccccc2N1`, the percent response vs DMSO was 18.6% [may fluoresce violet] (active).

As to `CC(Oc1cc2oc(=O)c3c(c2cc1Cl)CCCC3)C(=O)NCc1ccncc1` (stereo not drawn), the percent response vs DMSO is 14.1% [may fluoresce violet] (active).

Regarding `O=C(O)c1cc(S(=O)(=O)NC2CCCc3ccccc32)ccc1O` (stereo not drawn), the percent response vs DMSO is 34.1% [may fluoresce violet] (active).

For the molecule `NNC(=O)C1CC(O)CN1S(=O)(=O)c1ccc(Cl)cc1` (stereo not drawn), the percent response vs DMSO was 101%.

Regarding `O=C(COc1ccccc1)Nc1cc2c3c(c1)CC(=O)N3CCC2`, the percent response vs DMSO was 101%.

As for `CCC(c1nnnn1Cc1ccco1)N(Cc1cc2cc(OC)ccc2[nH]c1=O)C1CCCCC1` (stereo not drawn), the percent response vs DMSO was 39.1% [may fluoresce violet] (active).

Take `O=C(O)c1ccc(COc2c(F)c(F)cc(F)c2F)o1`: the percent response vs DMSO was 97%.

On to `CC1(c2ccc3ccccc3c2)NC(=O)NC1=O` (stereo not drawn), for which the percent response vs DMSO is 105%.

In the case of `O=C(NCc1ccncc1)C1CCN(C(=O)c2cccc(Cl)c2)CC1`, the percent response vs DMSO is 42.1% [may fluoresce violet] (active).

Regarding `O=C1CSC(c2cccc(F)c2)N1c1ccc(O)cc1` (stereo not drawn), the percent response vs DMSO was 95.8%.

For the molecule `CC(C)(C)OC(=O)c1c(N)n(CCCN2CCCC2=O)c2nc3ccccc3nc12`, the percent response vs DMSO was 90%.

`COc1ccc(-c2nc3ccccc3n2CCC(C)C)cc1OC`: the percent response vs DMSO is 98.3%.

Consider `O=C(CS(=O)(=O)c1cn(Cc2cccc(F)c2)c2ccccc12)N1CCCCC1`, for which the percent response vs DMSO is 43% [may fluoresce violet] (active).

Turning to `COc1ccc(-c2cn3cccnc3n2)cc1`, the percent response vs DMSO was 98.9%.

As to `CN(NC(=O)C1CC(=O)N(c2ccccc2)C1)C1=NS(=O)(=O)c2ccccc21` (stereo not drawn), the percent response vs DMSO was 102%.

As to `COc1cc(CN2CCCC(C(=O)c3ccc(SC)cc3)C2)cc(Cl)c1O` (stereo not drawn), the percent response vs DMSO is 40.5% [may fluoresce violet] (active).

As to `O=C(C[C@H]1C/C=C\C[C@@H](NC(=O)OCC2c3ccccc3-c3ccccc32)C(=O)O[C@@H](c2ccccc2)CNC1=O)N[C@H](CO)Cc1ccccc1`, the percent response vs DMSO is 101%.

As for `O=C1C=CC(=O)N1c1ccc(N2CCCCC2)cc1`, the percent response vs DMSO is 64.6%.

As to `COc1ccc(/C(C)=N/NC(=O)c2ccc3nc[nH]c3c2)cc1`, the percent response vs DMSO is 22.1% [may fluoresce violet] (active).

On to `CC(=O)Nc1ccc(NC(=O)CS(=O)(=O)c2cn(CC(=O)N3CCCCC3)c3ccccc23)cc1`, for which the percent response vs DMSO is 97.7%.
